For 20 compounds, growth inhibition results are on record in PubChem BioAssay (NCI).

SMILES strings stand for the structures. Compounds without any hit were thinned out: in the full panel of roughly 79,000, 15% have a hit. Values without a mark were called inactive. The source made the active and inactive calls. No stated cut-off is given here; in the data, active means growth inhibition above about 70%; inactive means the rest.

Test [1] in a line: NCI Yeast Anticancer Drug Screen. Data for the rad50 strain (AID 155).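 Further: 0% = growth of vehicle-only cultures of the same strain.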 The following applies: S. cerevisiae rad50 strain growth inhibition; at 50.0 µM; stronger effect = higher value. In outline: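 Relative growth inhibition (compound vs vehicle) was measured in yeast with a defined repair-gene alteration.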
Test [2] is described as follows: NCI Yeast Anticancer Drug Screen. Data for the mec2-1 strain (AID 157). The following applies: S. cerevisiae mec2-1 strain, at 50.0 µM, stronger effect = higher value. In outline: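 Vehicle-treated cultures served as reference for growth inhibition of compound-exposed mec2-1 yeast.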
Test [3] in a line: NCI Yeast Anticancer Drug Screen. Data for the sgs1 mgt1 strain (AID 161).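 Further: 0% = growth of cultures given vehicle only.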 The following applies: S. cerevisiae sgs1 mgt1 strain, at 50.0 µM, stronger effect = higher value. An outline of the steps:
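Inhibition of yeast growth, normalised to vehicle-treated controls, is reported for a strain bearing genetic alterations in DNA damage repair.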

A short description of test [4]: NCI Yeast Anticancer Drug Screen. Data for the cln2 rad14 strain (AID 165).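 Further: 0% = growth equal to vehicle treated cultures.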 The following applies: S. cerevisiae cln2 rad14 strain, at 50.0 µM, stronger effect = higher value. An outline of the steps:
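Each compound was tested on cln2 rad14 yeast. Inhibition of growth was calculated against vehicle-exposed controls.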

Test [5] in a line: NCI Yeast Anticancer Drug Screen. Data for the bub3 strain (AID 167). The following applies: S. cerevisiae bub3 mutant strain, at 50.0 µM, stronger effect = higher value. An outline of the steps: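 Screening used yeast with an engineered genetic alteration affecting cell cycle control. Compound-exposed cultures were compared with vehicle cultures, and reduced growth was taken as inhibition.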

Test [6] in a line: NCI Yeast Anticancer Drug Screen. Data for the mlh1 rad18 strain (AID 175). Particulars: S. cerevisiae mlh1 rad18 strain growth inhibition; at 50.0 µM; stronger effect = higher value. An outline of the steps: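 Vehicle-treated cultures served as the reference for growth inhibition in a yeast strain carrying DNA damage repair alterations exposed to each compound.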

Turning to `CSP(=S)(SC)SC(C)C`, the growth inhibition in test [1] is 19%; in test [2], 1.65%; in test [3] it was 24.1%; in test [4] it was 27.2%; in test [5] it was 6.5%; in test [6] it was -4.45%.

As to `CN(C)/N=C(\N)c1nnn(C)n1`, the growth inhibition is -4.45% in test [1]; -14.2% in test [2]; -15.2% in test [3]; -32.8% in test [4]; -11.2% in test [5]; -0.3% in test [6].

Consider `O=C(CC(=O)C(F)(F)F)c1ccco1.[Co]`, for which the growth inhibition in test [1] is -16.5%; in test [2] it was -17.2%; in test [3] it was -16.5%; in test [4], -10.5%; in test [5] it was -7.8%; in test [6], 3.55%.

As to `CCCCn1c(C)c(C(=O)OCC)c2cc(OCc3ccc(C(=O)Nn4c(C)ccc4C)cc3)c(Br)cc21`, the growth inhibition is 7.1% in test [1]; -30.7% in test [2]; -15.5% in test [3]; -18.6% in test [4]; -27.4% in test [5]; -20.1% in test [6].

On to `O=P(N1CCCCCC1)(N1CC1)N1CC1`, for which the growth inhibition is -2.15% in test [1]; 11% in test [2]; -11.4% in test [3]; 3.95% in test [4]; -3.25% in test [5]; 6.35% in test [6].

On to `Cc1cc([N+](=O)[O-])c(N)c([N+](=O)[O-])c1`, for which the growth inhibition is -1.55% in test [1]; -11.1% in test [2]; -9.8% in test [3]; 3.6% in test [4]; -10.8% in test [5]; -4.75% in test [6].

For the compound `COc1cc(C2c3cc4c(cc3OC3(OC)COC(=O)C23)OCO4)cc(OC)c1OC(C)=O` (stereo not given), the growth inhibition in test [1] was -8.95%; in test [2], 0.45%; in test [3], -2.05%; in test [4] it was -6.9%; in test [5], -24.6%; in test [6], 8.1%.

Turning to `Cc1cc(C)c(C(=O)O)c(C)c1.[Hg]`, the growth inhibition in test [1] was 99.6% (active); in test [2], 99.8% (active); in test [3], 99.7% (active); in test [4], 99.5% (active); in test [5], 99.7% (active); in test [6], 99.7% (active).

In the case of `Brc1ccc(Oc2ccc(Br)cc2Br)c(Br)c1`, the growth inhibition in test [1] was 13.9%; in test [2] it was -21.5%; in test [3], 8.2%; in test [4] it was 2%; in test [5], 21.6%; in test [6], 32.4%.

Consider `CC(Br)CN(CC(C)Br)c1ccc(-c2ccccc2)cc1` (stereo not given), for which the growth inhibition was 38.5% in test [1]; 30% in test [2]; 12.6% in test [3]; 35.7% in test [4]; 15.6% in test [5]; 21.7% in test [6].

As for `CN1CCCC1c1ccc[n+](C)c1` (stereo not given), the growth inhibition in test [1] is -2.95%; in test [2], 1.85%; in test [3], 5.6%; in test [4], -8.65%; in test [5] it was 2.1%; in test [6] it was 3.35%.

On to `CC1=C(C)C(=O)O[C@@H]([C@](C)(O)[C@]2(O)CC[C@@]3(O)[C@@H]4C[C@H](O)[C@]5(O)[C@@H](O)C=CC(=O)[C@]5(C)[C@H]4CC[C@]23C)C1`, for which the growth inhibition in test [1] is 21.9%; in test [2] it was 11.2%; in test [3] it was 7.1%; in test [4] it was 23.2%; in test [5], 9.5%; in test [6], -52.8%.

Take `OCCNC1CCCCC1`: the growth inhibition is 5.15% in test [1]; -1.65% in test [2]; -13.8% in test [3]; -1.8% in test [4]; 3.55% in test [5]; -16.1% in test [6].

For the compound `O=NNc1ncc([N+](=O)[O-])cn1`, the growth inhibition was -1.05% in test [1]; 5.35% in test [2]; -5.9% in test [3]; -23.4% in test [4]; -5% in test [5]; -8.4% in test [6].

With `CCC1C(=O)NC(=O)N(c2ccccc2)C1=O` (stereo not given), the growth inhibition was 13.7% in test [1]; -8.3% in test [2]; -3.25% in test [3]; -39.4% in test [4]; 3.1% in test [5]; -6% in test [6].

`CC1=C[C@H]2O[C@@H]3[C@H](OC(=O)CCl)[C@@H](O)[C@](C)(C2(COC(=O)CCl)CC1)[C@@]31CO1` (stereo not given in full): the growth inhibition in test [1] is 91.8% (active); in test [2], 92.8% (active); in test [3], 92.7% (active); in test [4] it was 91.6% (active); in test [5], 92.2% (active); in test [6], 91.2% (active).

On to `O=C(NCC(O)CO)c1cc(N(CCCl)CCCl)c([N+](=O)[O-])cc1[N+](=O)[O-]` (stereo not given), for which the growth inhibition in test [1] is 3.8%; in test [2], -35.9%; in test [3], -10.5%; in test [4] it was -63.6%; in test [5] it was -10.4%; in test [6] it was 6.35%.

In the case of `NS(=O)(=O)c1cc(N(CCCl)CCCl)c([N+](=O)[O-])cc1[N+](=O)[O-]`, the growth inhibition in test [1] is -72.8%; in test [2], -36.8%; in test [3], -12.5%; in test [4] it was 2.1%; in test [5] it was -16.1%; in test [6], -34.5%.

With `[Cl][Sn]1([Cl])[CH2]CCCCCC[CH2][Sn]([Cl])([Cl])[CH2]CCCCCC[CH2]1`, the growth inhibition in test [1] was 26.4%; in test [2] it was 6.75%; in test [3] it was 24.1%; in test [4], 33.8%; in test [5], -2.05%; in test [6], 18.7%.

For `Cn1cnc([N+](=O)[O-])c1C(=O)O` (tested in a mixture with another compound), the growth inhibition in test [1] was -18.2%; in test [2], -3.55%; in test [3], -6.65%; in test [4] it was -18.4%; in test [5] it was 27.3%; in test [6], -1%.
